Assay outcomes (PubChem)
In the library only some 2.7% were active in any assay of this set; here they are far more common.
CFTR F508del cor: CFTR F508del correction in bronchial cells; CFBE cells, YFP halide quenching; stimulated with forskolin plus potentiator P3; % fluorescence drop versus neutral controls; activity (quench increase), % at 7.58 µM; 350,000 compounds, 0.36% hits; AID 720511;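 active = mean added fluorescence quench of at least 8% versus neutral control, with both replicates also reaching 8%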;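 also: cells transiently co-express mutant CFTR-F508del with the halide-sensitive YFP; corrector assay measuring rescue of mutant channel to the surface after 24 h compound exposure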
MPTP block: blocks calcium-induced mitochondrial swelling | isolated mouse mitochondria, Ca2+ swelling absorbance, 30 min | inhibition, % at 10 µM | 360,000 compounds, 1.4% hits | AID 602449;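 active = inhibition of 50% or more, scaled per plate between neutral and stimulator controls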;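 also: 0% = DMSO wells given calcium and 100% = 1 mM EGTA wells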
CendR NRP1 mod: modulators of CendR peptide binding to human neuropilin-1; O14786; FAM-RPARPAR peptide binding to NRP-1, fluorescence polarization; inhibition, % at 25 µM; 360,000 compounds, 0.85% hits;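 active = inhibition or corrected inhibition above about 18%, plus a signal ratio from 0.5 to 1.5, limit read from the data, passing the limit was not always enough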
Target sequence (O14786 whole entry, looked up): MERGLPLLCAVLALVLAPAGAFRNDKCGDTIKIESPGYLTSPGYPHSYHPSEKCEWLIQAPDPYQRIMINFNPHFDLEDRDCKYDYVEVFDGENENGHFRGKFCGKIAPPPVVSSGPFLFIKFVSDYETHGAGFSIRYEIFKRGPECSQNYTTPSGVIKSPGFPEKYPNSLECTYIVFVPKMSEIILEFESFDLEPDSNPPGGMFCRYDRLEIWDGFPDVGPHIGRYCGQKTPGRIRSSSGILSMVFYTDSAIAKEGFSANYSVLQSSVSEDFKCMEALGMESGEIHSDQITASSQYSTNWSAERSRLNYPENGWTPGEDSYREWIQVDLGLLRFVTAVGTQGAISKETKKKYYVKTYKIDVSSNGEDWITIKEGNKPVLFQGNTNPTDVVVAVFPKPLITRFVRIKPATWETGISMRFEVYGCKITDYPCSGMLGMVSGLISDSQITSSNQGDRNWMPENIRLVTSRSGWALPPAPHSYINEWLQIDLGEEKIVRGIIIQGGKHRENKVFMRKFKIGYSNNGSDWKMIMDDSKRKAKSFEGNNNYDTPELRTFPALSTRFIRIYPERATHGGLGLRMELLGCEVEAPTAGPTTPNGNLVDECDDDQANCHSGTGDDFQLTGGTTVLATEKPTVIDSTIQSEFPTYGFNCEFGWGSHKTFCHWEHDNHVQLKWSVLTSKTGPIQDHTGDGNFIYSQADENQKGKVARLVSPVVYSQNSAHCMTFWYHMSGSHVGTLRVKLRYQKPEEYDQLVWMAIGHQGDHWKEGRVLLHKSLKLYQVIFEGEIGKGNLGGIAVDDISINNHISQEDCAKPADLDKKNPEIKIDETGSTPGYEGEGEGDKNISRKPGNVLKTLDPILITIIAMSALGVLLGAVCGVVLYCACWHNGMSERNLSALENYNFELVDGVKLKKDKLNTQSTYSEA
SKN-1 block: blocks SKN-1 activity in C. elegans; 360,000 compounds, 0.49% hits; C. elegans VP596 Pgst-4::GFP/RFP ratio, acrylamide-induced, 24 h; inhibition, % at 21.8 µM;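 active = interference check ratio from 0.5 to 1.5 plus GFP to RFP signal ratio inhibition reaching or exceeding a fixed threshold, cut at about 30% in these data, passing the limit was not always enough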
ATG4B inh: inhibitors of human ATG4B cysteine protease. ATG4B cleavage of LC3-PLA2, NBD-HPC fluorescence, 1 h. AID 504462. Q9Y4P1. 340,000 compounds, 0.51% hits. inhibition, % at 8.33 µM; in the data active = inhibition above about 40%
Active calls of the source: *; / = no result given; ! = not active in a repeat.

SMILES | CFTR F508del cor | MPTP block | CendR NRP1 mod | SKN-1 block | ATG4B inh
CC(=O)N1CCN(C(=O)CN2C(=O)NC(C)(c3ccc4ccccc4c3)C2=O)CC1 (stereo not drawn) | 0 | 0 | -5 | -10 | -6
C[C@H](CO)N1C[C@H](C)[C@@H](CN(C)C(=O)Nc2ccc(C(F)(F)F)cc2)Oc2c(NS(=O)(=O)c3ccccc3)cccc2C1=O | -3 | 1 | 36* | 10 | -4
COc1ccccc1CN1C(=O)c2ccccc2[C@](Cc2ccccc2I)(C(=O)NCc2ccccc2)[C@@H]1c1ccc(CO)cc1 | 0 | / | / | / | /
COCC(=O)OC1CCn2c1nc1c2C(=O)C(C)=C(NC(C)=O)C1=O (stereo not drawn) | -4 | -1 | 45* | 1 | 40
O=[N+]([O-])c1cccc(-c2nc(-c3ccccc3)c(-c3cccs3)[nH]2)c1 | / | -12 | -6 | 5 | 5
C[C@@H]1CCCCO[C@@H](CN(C)C(=O)Nc2ccccc2)[C@@H](C)CN([C@H](C)CO)C(=O)c2cc(NC(=O)CCCCCC(=O)Nc3ccccc3N)ccc2O1 | 6 | / | / | / | /
CCOc1ccccc1C1CC(=O)NC2=C1C(=O)CC(C)(C)C2 (stereo not drawn) | / | 0 | 26* | -4 | -2
CN(c1ccccc1)S(=O)(=O)c1cccc(NC(=O)CSc2nncn2C)c1 | / | 0 | 24* | 2 | -1
O=C(NCCCN1CCOCC1)c1sc2cc(F)ccc2c1Cl | / | 0 | -1 | 13 | -9
CCCC(=O)Nc1ccc2c(c1)OC[C@H](C)N(Cc1ccncc1)C[C@@H](C)[C@@H](OC)CN(C)C2=O | 1 | / | / | / | /
C[C@@H]1CCCCO[C@H](CN(C)C(=O)Nc2ccc(F)cc2)[C@H](C)CN([C@H](C)CO)C(=O)c2cc(N(C)C)ccc2O1 | -3 | / | / | / | /
COc1ccc(CN(C)C[C@@H]2OCCCC[C@@H](C)Oc3ccc(NC(=O)Cc4ccccc4)cc3C(=O)N([C@@H](C)CO)C[C@@H]2C)cc1 | 1 | / | / | / | /
Cc1c(OCC(=O)NCCCN2CCOCC2)ccc2c3c(c(=O)oc12)CCCC3 | 2 | -3 | 11 | 19 | -4
CC(=O)Nc1cccc(NC(=S)Nc2cccc3ccccc23)c1 | -1 | -1 | 30* | 25 | -19
O=C(Nc1ccc(F)c(Cl)c1)c1ccc2c(c1)OCO2 | 2 | 0 | 10 | -3 | 1
NS(=O)(=O)c1cccc(NC(=O)CSc2nc3nc(-c4cccs4)cc(C(F)(F)F)c3c(=O)[nH]2)c1 | 3 | -1 | 10 | 8 | -3
COc1ccc(-c2coc3cc(OC(C)=O)c(OC)cc3c2=O)cc1 | -3 | 2 | 25* | 13 | -10
COc1ccc(NC(=O)Nc2ccc3c(c2)CC(=O)N([C@@H](C)CO)C[C@H](C)[C@@H](CN(C)C(=O)NC2CCCCC2)O3)cc1 | -1 | / | / | / | /
c1ccc(CCNc2nc(-c3ccccn3)nc3ccccc23)cc1 | 13* | 42 | 12 | 27 | -9
CN1C(=O)c2cc(NC(=O)C3CC3)ccc2OC[C@@H]2O[C@H](CC(=O)O)CC[C@@H]21 | -1 | / | / | / | /
Nc1nccc(-c2cccs2)n1 | -4 | 0 | 4 | 6 | -6
CCOC(=O)C1=CN(Cc2ccco2)S(=O)(=O)NC1c1ccc(C(F)(F)F)cc1 (stereo not drawn) | 8.1* | 1 | -4 | 12 | -2
CC(C)NC(=O)N(C)C[C@H]1Oc2ccc(NC(=O)Nc3ccc4c(c3)OCO4)cc2C(=O)N([C@H](C)CO)C[C@@H]1C | 2 | 1 | 29* | 3 | -5
COc1ccc(Cc2nc(-c3ccc(Cl)cc3)no2)cc1 | / | 0 | -1 | 35* | -9
C[C@H](CO)N1C[C@H](C)[C@H](CN(C)Cc2ccncc2)Oc2ccc(NC(=O)NC3CCCCC3)cc2C1=O | -2 | / | / | / | /
SMILES | CFTR F508del cor | MPTP block | CendR NRP1 mod | SKN-1 block | ATG4B inh
CO[C@H]1CN(C)C(=O)c2ccc(NC(=O)C3CC3)cc2OC[C@H](C)N(Cc2cc(F)ccc2F)C[C@@H]1C | -1 | / | / | / | /
Cc1cc(NC(=O)CCC(=O)N(Cc2ccco2)C(C)(C)C(=O)NC2CCCCC2)no1 | / | -1 | -3 | -16 | -7
COCCn1c(-c2ccc(OC)cc2)cnc1SCC(=O)Nc1cccc2ccccc12 | / | 10 | 26* | 3 | 2
O=C(NC1CCN(Cc2ccccc2)CC1)c1ccccc1OCc1ccccc1Cl | 1 | 2 | 1 | 1 | 29
COc1ccc(S(=O)(=O)N(CC(=O)O)c2ccccn2)cc1 | / | -2 | 16 | 15 | 4
CCN(CC)C(=O)c1[nH]cnc1C(=O)Nc1cccc(C)c1 | -1 | -1 | 27* | 18 | -11
COCC(=O)N1[C@H](CO)[C@@H](c2ccccc2)[C@@H]1CNC(=O)c1ccccn1 | -2 | / | / | / | /
CCCCN1C(=O)/C(=C/C=C2\Oc3ccccc3N2CC)SC1=S | 17* | 3 | 131 | 54 | 2
C[C@H](CO)N1C[C@H](C)[C@H](CN(C)C(=O)Nc2ccc3c(c2)OCO3)Oc2ccc(NS(=O)(=O)c3cccs3)cc2CC1=O | 1 | / | / | / | /
COCC#Cc1ccc([C@@H]2[C@H]3CN(C(=O)C4CCCCC4)CC(=O)N3[C@H]2CO)cc1 | 3 | / | / | / | /
COc1ccc(NC(=O)CC(C)C)c([N+](=O)[O-])c1 | 0 | 22 | -14 | 1 | 4
CCCCNC(=O)COC(=O)c1cc(S(=O)(=O)N2CCCCCC2)ccc1OC | / | 0 | 12 | 40* | -10
CCc1nc(SCc2ccc(Br)cc2)n[nH]1 | 0 | 0 | 3 | 0 | 2
Cc1cc(NC(=O)CSc2nc(-c3ccco3)cc(C(F)(F)F)n2)no1 | / | 6 | -1 | -7 | -10
C[C@H](CO)N1C[C@H](C)[C@@H](CN(C)Cc2ccncc2)Oc2ccc(NC(=O)Nc3ccccc3)cc2CC1=O | -1 | / | / | / | /
CNC[C@@H]1OCCCC[C@@H](C)Oc2ccc(NS(=O)(=O)c3cn(C)cn3)cc2C(=O)N([C@H](C)CO)C[C@H]1C | -1 | / | / | / | /
O=C([C@H]1[C@H](CO)[C@H]2Cn3c(ccc(C4=CCCC4)c3=O)[C@@H]1N2Cc1nccs1)N1CCCCC1 | -4 | / | / | / | /
Cc1noc(C)c1NC(=O)Nc1ccc2c(c1)CC(=O)N([C@@H](C)CO)C[C@@H](C)[C@@H](CN(C)S(=O)(=O)c1c(C)noc1C)O2 | -3 | / | / | / | /
O=C(OCc1ccccc1)N1C[C@H](O)[C@H](O)C[C@@H]1c1c(Cl)cccc1Br | -2 | 0 | 20* | 4 | /
COc1ccc(NC(=O)N(C)C[C@H]2Oc3ccc(NC(=O)Cc4cn(C)c5ccccc45)cc3C(=O)N([C@H](C)CO)C[C@H]2C)cc1 | 1 | / | / | / | /
Clc1ccc(Cn2cc(Br)cn2)cc1Cl | / | 4 | -8 | 47* | 3
Fc1ccccc1C(c1nnnn1C1CCCC1)N1CCN(Cc2ccccc2)CC1 (stereo not drawn) | / | 2 | 22* | -20 | -8
CCOC(=O)c1csc(NC(=O)c2ccc3c(c2)OCCO3)n1 | / | -1 | 29* | 6 | 1
COc1ccc(S(=O)(=O)N[C@@H]2CC[C@@H](CCn3cc(-c4cccc(F)c4)nn3)O[C@@H]2CO)cc1 | 0 | / | / | / | /
c1ccc(-c2ccc(-c3nc(-c4cccnc4)no3)cc2)cc1 | / | 3 | -1 | 43* | -24
CCOc1ccc(N(CC(=O)N2CCC(Cc3ccccc3)CC2)S(C)(=O)=O)cc1 | / | -1 | 29* | -5 | 0
O=C(CSc1ccc(Cl)cc1)N1CCN(c2ncc(C(F)(F)F)cc2Cl)CC1 | / | 18 | 7 | 56* | 3
CC(=O)N=C1SC2CS(=O)(=O)CC2N1c1cccc(Cl)c1Cl (stereo not drawn) | / | 0 | 0 | 40* | 2
CCOC(=O)C1=C(COC(=O)c2ccc(Cl)cc2[N+](=O)[O-])NC(=O)NC1C (stereo not drawn) | 2 | 0 | 4 | 34* | -6
